Assay outcomes deposited in PubChem by several laboratories.
The full list was thinned out, with hits kept by preference.
Autofluor counter: compound fluorescence in toxin protease inhibitor counterscreen. compound autofluorescence counterscreen, microsphere flow cytometry; hits give high values. fluorescence intensity (no concentration beside the values). 360,000 tested, 3.1% active. AID 624483; in the data active means fluorescence intensity above about 16000; inconclusive means no clear call, values can overlap the other calls
TcdB inh: TcdB glycohydrolase inhibition. 350,000 tested, 0.24% active. TcdB glycohydrolase enzymatic assay, plate reader. inhibition, % at 9.99 µM; in the data active means inhibition above about 10%
Anthrax LF inh2: anthrax lethal factor protease inhibition. P15917. multiplex microsphere protease cleavage assay, LF. inhibition, % at 10 µM. 360,000 tested, 0.12% active. AID 588501
Target sequence (P15917 whole entry, looked up): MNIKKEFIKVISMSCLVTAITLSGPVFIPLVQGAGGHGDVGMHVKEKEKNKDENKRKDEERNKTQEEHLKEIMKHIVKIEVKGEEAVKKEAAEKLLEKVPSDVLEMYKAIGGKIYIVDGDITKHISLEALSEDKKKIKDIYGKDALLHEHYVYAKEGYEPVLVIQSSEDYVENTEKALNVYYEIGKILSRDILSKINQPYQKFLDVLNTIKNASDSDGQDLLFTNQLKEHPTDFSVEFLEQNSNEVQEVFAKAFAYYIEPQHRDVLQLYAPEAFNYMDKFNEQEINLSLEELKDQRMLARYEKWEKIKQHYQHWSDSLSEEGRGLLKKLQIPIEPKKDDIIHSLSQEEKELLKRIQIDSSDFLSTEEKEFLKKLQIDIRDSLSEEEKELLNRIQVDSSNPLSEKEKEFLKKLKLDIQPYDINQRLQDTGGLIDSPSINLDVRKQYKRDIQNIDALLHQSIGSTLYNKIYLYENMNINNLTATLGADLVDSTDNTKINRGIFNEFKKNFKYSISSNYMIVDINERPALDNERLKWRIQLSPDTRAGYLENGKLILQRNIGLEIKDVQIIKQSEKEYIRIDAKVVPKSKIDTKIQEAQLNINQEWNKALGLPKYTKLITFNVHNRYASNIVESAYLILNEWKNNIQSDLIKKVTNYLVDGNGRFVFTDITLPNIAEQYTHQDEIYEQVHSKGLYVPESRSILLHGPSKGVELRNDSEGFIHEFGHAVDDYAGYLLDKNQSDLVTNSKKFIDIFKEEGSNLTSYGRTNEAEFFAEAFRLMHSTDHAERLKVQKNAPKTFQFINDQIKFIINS
BoNT A protease: blocks Botulinum neurotoxin A light chain protease | multiplex microsphere protease substrate cleavage, flow cytometry | inhibition, % at 10 µM | 360,000 tested, 0.17% active | AID 588499
BoNT F protease: inhibitors of Botulinum neurotoxin F light chain protease. 360,000 tested, 0.22% active. Multiplex microsphere protease cleavage assay, flow cytometry. inhibition, % at 10 µM; in the data active means inhibition above about 35%, passing the limit was not always enough; inconclusive means no clear call, values can overlap the other calls
BoNT-A LC CP1: BoNT/A light chain protease inhibition; shares compounds with BoNT F protease; multiplex microsphere protease assay, flow cytometry; inhibition, % at 10 µM; 720 tested, 3% active; AID 602139; in the data active means inhibition above about 32%
BoNT-F LC CP1: blocks botulinum neurotoxin F light chain protease; AID 602140; inhibition, % at 10 µM; shares compounds with BoNT F protease; multiplex microsphere protease cleavage assay, flow cytometry; 720 tested, under 10 active; call rule not given here
LF protease CP1: Bacillus anthracis lethal factor protease inhibition | shares compounds with BoNT F protease | multiplex microsphere protease cleavage assay, LF | 720 tested, under 10 active | inhibition, % at 10 µM; call rule not given here
Each line names hits and unclear results; the compound was inactive in the other large screens (follow-up assays come after a bar, where shown). Unless noted, no stated cut-off is given here; in the data, active means inhibition above about 30%; inconclusive means no clear call, values can overlap the other calls; inactive means below that.

CCN(Cc1ccccc1)C(c1cc2cc(C)ccc2[nH]c1=O)c1nnnn1CCOC (stereo unspecified)	none (no result: TcdB inh) | BoNT-A LC CP1 inactive | BoNT-F LC CP1 inactive | LF protease CP1 inactive
CCc1ccc(C(=O)CN2C(=O)NC3(CCCCCC3)C2=O)cc1	BoNT F protease 43 | BoNT-A LC CP1 inactive | BoNT-F LC CP1 inactive | LF protease CP1 inactive
COc1ccc(CNC(=O)N[C@@H](Cc2c[nH]c3ccccc23)C(=O)O)cc1	BoNT F protease 77 | BoNT-A LC CP1 inactive | BoNT-F LC CP1 inactive | LF protease CP1 inactive
COc1ccc(CCNC(=O)CCSCc2ccccc2F)cc1OC	BoNT F protease 48 | BoNT-A LC CP1 inactive | BoNT-F LC CP1 inactive | LF protease CP1 inactive
O=C(Nc1ccc2nc3ccccc3nc2c1)c1ccccc1	BoNT A protease 63 (no result: TcdB inh) | BoNT-A LC CP1 39 | BoNT-F LC CP1 inactive | LF protease CP1 inactive
COC(=O)c1ccc(N2CCCCC2)c(N)c1	none
COC(=O)c1ccc(CNC(=O)CCc2c[nH]c3ccccc23)cc1	BoNT F protease 81 | BoNT-A LC CP1 inactive | BoNT-F LC CP1 inactive | LF protease CP1 inactive
C[C@H]1CN([C@@H](C)CO)S(=O)(=O)c2ccc(Br)cc2O[C@@H]1CN(C)C(=O)CN(C)C	none (no result: Autofluor counter, Anthrax LF inh2, BoNT A protease, BoNT F protease)
COc1ccc(NC(=O)N(C)C[C@H]2Oc3ccc(N(C)C)cc3C(=O)N([C@@H](C)CO)C[C@@H]2C)cc1	none (no result: Autofluor counter, Anthrax LF inh2, BoNT A protease, BoNT F protease)
Cc1ccc(-c2ccc([C@@H]3[C@@H](CO)N4C(=O)CN(C(=O)c5ccc(F)cc5)C[C@H]34)cc2)cc1	none (no result: Autofluor counter, Anthrax LF inh2, BoNT A protease, BoNT F protease)
COc1ccccc1CNC(=O)Cc1c[nH]c2ccccc12	BoNT F protease 36 | BoNT-A LC CP1 inactive | BoNT-F LC CP1 inactive | LF protease CP1 inactive
O=C(c1ccncc1)N1C[C@H]2[C@@H](c3ccccc31)[C@H](CO)N2C(=O)c1ccccc1F	none (no result: Autofluor counter, Anthrax LF inh2, BoNT A protease, BoNT F protease)
O=C(CSc1ccc2nnc(-c3cccs3)n2n1)N1CCOCC1	none
O=C(C[C@H]1CC[C@H](NC(=O)c2ccncc2)[C@@H](CO)O1)Nc1ccc(-c2ccccc2)cc1	none (no result: Autofluor counter, Anthrax LF inh2, BoNT A protease, BoNT F protease)
O=C(Nc1ccc(O)cc1C(=O)O)c1ccc2c(c1)C(=O)N(Cc1ccco1)C2=O	BoNT F protease 35.4 (no result: TcdB inh) | BoNT-A LC CP1 inactive | BoNT-F LC CP1 inactive | LF protease CP1 inactive
CCCCC(=O)C1CCN(Cc2ccccc2)CC1	none (no result: TcdB inh) | BoNT-A LC CP1 inactive | BoNT-F LC CP1 inactive | LF protease CP1 inactive
CCc1cc(C(=O)c2ccc(Br)cc2)c(NC(=O)CN(CC)CC)s1	Anthrax LF inh2 31.8, BoNT F protease inconclusive | BoNT-A LC CP1 inactive | BoNT-F LC CP1 inactive | LF protease CP1 inactive
CO[C@H]1CN(C)C(=O)c2cc(NS(=O)(=O)c3c(C)noc3C)ccc2OC[C@H](C)NC[C@@H]1C	none (no result: Autofluor counter, Anthrax LF inh2, BoNT A protease, BoNT F protease)
Cc1ccc(C(=O)Nc2ccc(S(=O)(=O)N3CCc4ccccc4C3)cc2)o1	BoNT F protease 36.5 (no result: TcdB inh) | BoNT-A LC CP1 inactive | BoNT-F LC CP1 inactive | LF protease CP1 inactive
COc1ccc2nc(C)cc(Nc3ccc(C(=O)O)cc3)c2c1	BoNT F protease 39 | BoNT-A LC CP1 inactive | BoNT-F LC CP1 inactive | LF protease CP1 inactive
CC(=O)Nc1ccc(NS(=O)(=O)c2cc(-c3n[nH]c(=O)c4ccccc34)ccc2C)cc1	BoNT F protease 41 | BoNT-A LC CP1 inactive | BoNT-F LC CP1 inactive | LF protease CP1 inactive
COc1ccc(CCNC(=O)c2ccc3c(c2)OCO3)cc1	BoNT A protease 64 | BoNT-A LC CP1 inactive | BoNT-F LC CP1 inactive | LF protease CP1 inactive
O=C(CCNC(=O)c1ccccc1Cl)Nc1cc(S(=O)(=O)N2CCOCC2)ccc1N1CCOCC1	none
Cc1ccccc1N1C(=O)C2ON(c3ccccc3)C(c3cccnc3)C2C1=O (stereo unspecified)	none (no result: TcdB inh)
Cc1cc(C(=O)Nc2cc(C(C)(C)C)on2)c(C)o1	Anthrax LF inh2 100.0, BoNT F protease inconclusive | BoNT-A LC CP1 inactive | BoNT-F LC CP1 inactive | LF protease CP1 inactive
CCOC(=O)N1CCC(NC(=O)CCc2c(C)nc3nc(C)nn3c2C)CC1	none (no result: TcdB inh)
Cc1ccc(CSc2nncn2-c2ccccn2)cc1	none (no result: TcdB inh)
O=C(COc1ccccc1)N(Cc1nnc(-c2ccccc2Cl)o1)C1CC1	BoNT F protease 36.9 | BoNT-A LC CP1 inactive | BoNT-F LC CP1 inactive | LF protease CP1 inactive
CCCN(C)C[C@@H]1OCCCC[C@@H](C)Oc2ccc(NC(=O)CCCCCC(=O)Nc3ccccc3N)cc2C(=O)N([C@H](C)CO)C[C@@H]1C	none (no result: Autofluor counter, Anthrax LF inh2, BoNT A protease, BoNT F protease)
O=C(NCC[C@H]1CC[C@H](NC(=O)c2cnccn2)[C@@H](CO)O1)Nc1ccc(Cl)cc1	none (no result: Autofluor counter, Anthrax LF inh2, BoNT A protease, BoNT F protease)
CCOC(=O)c1sc2nc(-c3ccco3)c3c(c2c1N)CC(C)(C)OC3	BoNT A protease 33 (no result: TcdB inh) | BoNT-A LC CP1 inactive | BoNT-F LC CP1 inactive | LF protease CP1 inactive
Cc1ccc(-n2c(SCC(N)=O)nnc2-c2cnccn2)cc1	Anthrax LF inh2 36.1, BoNT F protease inconclusive | BoNT-A LC CP1 inactive | BoNT-F LC CP1 inactive | LF protease CP1 inactive
O=C(Cc1ccccc1[N+](=O)[O-])Nc1ccc2c(c1)OCCO2	none
COc1ccccc1N1CCN(Cc2ccc(OC)c(OC)c2OC)CC1	Autofluor counter inconclusive (no result: TcdB inh)
Cc1ccc(C)c(OCCCN2CCNCC2)c1	none
COc1ccc(-n2c(=O)c3c4c(sc3n(CC(=O)NC3CCCC3)c2=O)CCCC4)c(OC)c1	none
O=C(CCN1CCOCC1)c1ccc(Br)cc1	BoNT F protease 40 | BoNT-A LC CP1 inactive | BoNT-F LC CP1 inactive | LF protease CP1 inactive
C[C@@H]1CN([C@H](C)CO)S(=O)(=O)c2ccc(C#Cc3ccccc3F)cc2O[C@H]1CN(C)C	none (no result: Autofluor counter, Anthrax LF inh2, BoNT A protease, BoNT F protease)
Cc1noc(C)c1NC(=O)Nc1ccc2c(c1)CC(=O)N([C@@H](C)CO)C[C@@H](C)[C@H](CN(C)C(=O)Nc1ccc3c(c1)OCO3)O2	none (no result: Autofluor counter, Anthrax LF inh2, BoNT A protease, BoNT F protease)
CCn1c2ccccc2c2cc(NC(=O)c3coc(=O)c(Br)c3)ccc21	none (no result: Autofluor counter, Anthrax LF inh2, BoNT A protease, BoNT F protease)
O=C(Nc1ccccc1C(=O)NCc1ccccc1)c1ccco1	none (no result: TcdB inh)
CN1CCc2c(sc3nc(SCC(N)=O)n(-c4ccc(Cl)cc4)c(=O)c23)C1	BoNT A protease 65.5 | BoNT-A LC CP1 inactive | BoNT-F LC CP1 inactive | LF protease CP1 inactive
C=CCc1cccc(CNn2cnnc2)c1O	BoNT F protease 43 | BoNT-A LC CP1 inactive | BoNT-F LC CP1 inactive | LF protease CP1 inactive
COC(=O)c1ccc(C(=O)OC)c(NC(=O)CN(C)Cc2ccc(Cl)c(Cl)c2)c1	Anthrax LF inh2 37, BoNT F protease 65 (no result: TcdB inh) | BoNT-A LC CP1 inactive | BoNT-F LC CP1 inactive | LF protease CP1 inactive
Cc1nc(-c2ccccc2)sc1-c1n[nH]c(=S)n1C	Autofluor counter inconclusive, BoNT A protease 29.9, BoNT F protease 53.7 (no result: TcdB inh) | BoNT-A LC CP1 inactive | BoNT-F LC CP1 inactive | LF protease CP1 inactive
O=C(Nc1ccc2nc(-c3cccs3)c(-c3cccs3)nc2c1)NC1CC1	Anthrax LF inh2 54.5, BoNT A protease 83.4, BoNT F protease 36.2 (no result: TcdB inh) | BoNT-A LC CP1 49.9 | BoNT-F LC CP1 inactive | LF protease CP1 31.3
COc1ccc(/C=C2/SC(=S)N(Cc3ccccc3)C2=O)cc1O	none
